Source: PubChem
Shown are actives, neighbours in structure and some others; about 1.8% of the full set was active somewhere.
eIF4H FP inh = human eIF4H binding inhibitors, primary screen, translation initiation inhibitor project, biochemical, uHTS, fluorescence polarization | Eukaryotic translation initiation factor 4H (Homo sapiens), Q15056 | eIF4H fluorescence polarization binding assay | inhibition, % at 35 µM | 290,000 tested, 0.94% active;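 note: calls also rest on retests at 20 µM and on dose response follow-up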
PABP1 MLLE inh = inhibitors of PABP1 MLLE–PAM2 peptide binding, primary screen, biochemical, fluorescence polarization, FITC-PAM2, GST-MLLE. 360,000 tested, 0.36% active. Polyadenylate-binding protein 1 (Homo sapiens), P11940. inhibition, % at 20 µM; in the data active = inhibition above about 35%, passing the limit was not always enough;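 note: plate controls were DMSO wells with GST-MLLE for no effect and wells lacking GST-MLLE protein for full effect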
Target sequence (P11940 whole entry, looked up): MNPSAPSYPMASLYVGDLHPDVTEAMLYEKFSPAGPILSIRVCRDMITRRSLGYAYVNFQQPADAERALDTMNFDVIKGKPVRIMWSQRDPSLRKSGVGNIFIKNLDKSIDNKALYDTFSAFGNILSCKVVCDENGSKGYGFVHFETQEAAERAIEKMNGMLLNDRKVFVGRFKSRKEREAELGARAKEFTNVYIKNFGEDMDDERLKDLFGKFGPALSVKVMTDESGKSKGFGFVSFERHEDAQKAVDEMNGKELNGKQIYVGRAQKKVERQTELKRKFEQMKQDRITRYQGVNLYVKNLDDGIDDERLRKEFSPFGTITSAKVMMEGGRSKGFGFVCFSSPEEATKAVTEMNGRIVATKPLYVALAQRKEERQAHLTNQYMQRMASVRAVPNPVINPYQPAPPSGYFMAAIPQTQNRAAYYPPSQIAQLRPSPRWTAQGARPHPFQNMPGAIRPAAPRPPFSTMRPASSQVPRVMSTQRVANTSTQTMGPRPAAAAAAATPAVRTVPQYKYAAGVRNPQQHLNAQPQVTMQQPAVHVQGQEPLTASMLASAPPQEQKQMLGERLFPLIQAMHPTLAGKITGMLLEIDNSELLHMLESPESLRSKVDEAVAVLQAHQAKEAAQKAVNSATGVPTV
MEX-5 binding = MEX-5 zinc finger RNA-binding disruptors – biochemical, C. elegans, fluorescence polarization, MLPCN library, primary screen; Zinc finger protein mex-5 (Caenorhabditis elegans), Q9XUB2; MEX-5/FITC-TCR2 RNA binding; stronger effect = lower value; activity score (negative = inhibition of binding), % at 10 µM; 300,000 tested, 0.38% active;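 active = inhibition past about -25% in most replicates, and total fluorescence under double the plate's negative control median, limit read from the data; inconclusive = replicates evenly split on the limit, or fluorescence at least double controls; inactive = too little inhibition in most replicates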;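 note: 0% = DMSO and -100% = 5 µM competing unlabeled TCR2 RNA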
PABP FP inh = PABP poly(A) RNA binding inhibitors, primary screen, biochemical, fluorescence polarization, uHTS | calls only at 35 µM | AID 2014, 2009 | Polyadenylate-binding protein 1 (Homo sapiens), P11940 | 290,000 tested, 1% active;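 note: calls also rest on retests at 20 µM and on dose response follow-up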
EBV gp42 block = Epstein-Barr virus gp42 inhibitors, primary screen, biochemical, uHTS, fluorescence polarization | Fluorescence polarization binding assay, mP read-out | inhibition, % (tested at 21.74 µM) | 220,000 tested, 0.42% active | AID 1085, 2008; in the data active = inhibition above about 50%
* = called active by the depositor; i = inactive; ? = inconclusive; nt = no result given; + = active, no number; ! = not active in a repeat. Unless noted, the rule behind the calls is not given here.

SMILES	eIF4H FP inh	PABP1 MLLE inh	MEX-5 binding	PABP FP inh	EBV gp42 block
CC(=O)Nc1ccc(C(=O)N2CCOCC2c2cc(C(=O)NCc3ccccc3)no2)cc1 (stereo not drawn)	nt	-7	nt	nt	nt
O=C1C(Cl)=C(NCCc2ccccc2)C(=O)c2ccccc21	nt	40*	nt	nt	nt
O=[N+]([O-])c1cc2c(cc1/C=N/n1c(-c3ccccn3)n[nH]c1=S)OCO2	97	-12	0	i	-38
C=CCN1C(=O)/C(=C\c2ccc(Cl)cc2)N=C1SCC(=O)NC1CCCCC1	0	40*	-1	i	-4
c1ccc(-n2ncc3c2ncn2nc(-c4ccco4)nc32)cc1	50*	15	1	i	-5
O=C1C([N+](=O)[O-])=C(O)c2cccc3cccc1c23	85*	nt	-40*	+	nt
COc1ccc(NC(=O)Cn2ncc(Cl)c(Cl)c2=O)cc1S(=O)(=O)N1CCOCC1	90	-21	1	+	61*
Cc1cc(=O)n(CCO)c(O)c1C#N	?	23	-10	?	-2
CCCCNC(=O)C1(C)CCCCN1C(=O)c1ccc(OC)c(C(F)(F)F)c1 (stereo not drawn)	nt	13	nt	nt	nt
O=[N+]([O-])c1ccc(/C=C/C2=NN(c3ccccc3)C(c3ccco3)C2)cc1 (stereo not drawn)	23	-113	nt	i	-22
Cc1cnc(CN(C)C(=O)C2CCC(=O)N(CCc3ccc(Cl)cc3)C2)[nH]1 (stereo not drawn)	nt	-6	nt	nt	nt
Cc1ccc(/C=N/NC(=O)C(O)c2ccccc2)o1 (stereo not drawn)	3	11	0	i	-25
COC(=O)C(Cc1cnc(Cl)s1)(C(=O)OC)c1ccccc1[N+](=O)[O-]	0	-12	-1	i	-20
CCOC(=O)C1=C(c2ccccc2)N=c2s/c(=C\c3cc(OC)c(OC)c(OC)c3)c(=O)n2C1c1cccs1 (stereo not drawn)	?	-7	-9	+	-5
COc1ccc2c(c1)c1ccc3c(c1n2C)C(=O)C=CC3=O	5	49*	nt	i	-5
CCc1nc2c(OCC3COc4ccccc4O3)cccn2c1N(C)C(=O)c1ccccc1F (stereo not drawn)	nt	-10	nt	nt	nt
O=c1[nH]n2c(=O)c3c([nH]c2c1N=Nc1cccc(C(F)(F)F)c1)CCCC3	-3	18	-4	i	5
COc1ccc(N=Nc2nc3cc(Br)c(Br)cc3n2C)c(OC)c1	?	157	nt	i	118*
Cc1cc(C)nc(SCNC(=O)c2ccc(Cl)cc2)n1	0	44*	2	i	-12
CC(/C=C/c1ccco1)=N/NC(=O)c1ccc(C)nc1	0	-1	0	i	3
COc1cccc(-c2cccc(-c3nc(C(=O)NCCCN4CCOCC4)cc4c3[C@H](CCO)N(S(=O)C(C)(C)C)C4)c2)c1 (stereo partly drawn)	nt	1	nt	nt	nt
O=C1CCCC(O)=C1N=Nc1ccc(Cl)c(Cl)c1	0	12	2	i	-2
Cc1cccc(NC2(C(F)(F)F)N=C3SCCN3C2=O)n1 (stereo not drawn)	-5	40*	-1	i	-22
Cc1cccc(NC(=O)CSc2ccc(-c3ccco3)nn2)c1C	78*	13	0	+	-14
O=P(c1ccccc1)(c1ccccc1)c1cc(S(=O)(=O)O)ccc1O	78*	-9	-1	+	nt
SMILES	eIF4H FP inh	PABP1 MLLE inh	MEX-5 binding	PABP FP inh	EBV gp42 block
CCCS(=O)(=O)NC(=O)C1(C)CCN(C(=O)c2ccccc2C(F)(F)F)C1 (stereo not drawn)	nt	-8	nt	nt	nt
O=C(/C=C/c1ccco1)NCc1ccco1	86*	-11	-2	+	-8
Cc1nc(S/C(=C/c2ccc(OCc3ccc(C(=O)O)cc3)cc2)C(=O)O)n[nH]1	89	-6	-69*	i	1
OCc1nc2nc(Cl)c(Cl)nc2[nH]1	52*	10	-1	+	8
CC(C)(C)c1ccc(/C([O-])=C(/C(=S)NCc2ccco2)[n+]2ccccc2)cc1	32*	nt	1	+	2
Cc1ccccc1-c1cc2nc(NCc3ccccc3F)n(C)c(=O)c2s1	nt	11	nt	nt	nt
COC(=O)CCCC1=CC2=CC(=O)C(C)(OC(=O)c3cccs3)C(=O)C2=CN1Cc1ccco1 (stereo not drawn)	61*	10	-4	+	0
CCCCC1=CC2=CC(=O)C(C)(OC(=O)c3ccc(Cl)nc3)C(=O)C2=CO1 (stereo not drawn)	nt	nt	-29*	nt	nt
O=C(/C=C/c1ccco1)Nc1scc(-c2ccccc2)c1C(=O)O	79*	1	-3	+	-10
COc1ccc2nc3cc(Cl)ccc3c(Nc3cc(CN4CCCC4)c(O)c(CN4CCCC4)c3)c2n1	25	-6	-36*	?	nt
Nc1nc(N)nc(-c2cc(O)ccc2O)n1	nt	-1	nt	nt	nt
CCCCOC(=O)c1cc(=O)[nH]c(=O)[nH]1	-4	-5	0	+	9
CCC(=O)Nc1nc(C)c(-c2csc(Nc3cccc(C(=O)O)c3)n2)s1	-5	14	-3	i	-11
CC(=C/c1ccccc1)/C=N/NC(=O)c1cnccn1	7	4	-1	i	144*
CC[n+]1c(/C=C(\C)Nc2ccccc2)sc2ccccc21	-7	6	nt	i	-9
Cc1ccc(/C=C/C(=O)NCc2ccco2)o1	?	nt	-3	+	2
O=c1c2c(-c3ccco3)csc2nc(SCc2cn3cccnc3n2)n1-c1ccccc1	89*	-7	1	+	-33
CN1/C(=C\C=C2/SC(=S)N(CC(=O)O)C2=O)C(C)(C)c2ccccc21	?	i	?	?	-138
CN(C(=O)CN1C(=O)S/C(=C\c2ccccc2Cl)C1=O)C1CCS(=O)(=O)C1 (stereo not drawn)	-18	12	3	i	nt
Cc1cc(C(=O)N/N=C/c2ccc(-c3cccc(Br)c3)o2)n[nH]1	-24	-14	-2	i	-16
COc1ccc(N(C(=O)CCl)C(C)(C(=O)Nc2c(C)cccc2C)c2ccccn2)cc1 (stereo not drawn)	?	12	-30*	i	-17
C[C@@H]1CN([C@H](C)CO)C(=O)CCCn2nncc2CO[C@H]1CN(C)S(=O)(=O)c1ccccc1F	nt	-3	nt	nt	nt
COc1cccc(-c2cnc3c(NC(C)=O)cc(-c4ccsc4)cn23)c1	nt	-22	nt	nt	nt
N#Cc1ccc(C(=O)N2CCCCC2c2cc(C(=O)Nc3ccccc3Cl)no2)cc1 (stereo not drawn)	nt	5	nt	nt	nt
CC(C)N1CCc2c(sc(NC(=O)c3ccc(C(=O)c4ccccc4)cc3)c2C(N)=O)C1	-13	-56	4	i	nt
